Results taken from PubChem BioAssay (EPA / NIEHS).
Where “and” joins values, the source holds several entries; their conditions need not be identical. Equal values may be shown once. Records with an inconclusive call do not appear. Calls of active or inactive are those of the source. How the source made its calls, unless noted: active means hit-call score of the fitted dose curve at least 0.9, where 1 is the maximum; inactive means score below 0.9.

Experiments:
[1] = biological target: Hepatocyte nuclear factor 4-alpha (Homo sapiens) (UniProt P41235); experiment: ATG_HNF4a_TRANS: Attagene TRANS-FACTORIAL HepG2 Assay for human Hepatocyte Nuclear Factor 4 alpha (HNF4a) (AID 2282982; active means hit-call score of the fitted dose curve at least 0.9, where 1 is the maximum); settings: HepG2 HNF4a transactivation reporter, mRNA readout
Sequence of Hepatocyte nuclear factor 4-alpha (Homo sapiens) (P41235 whole entry, looked up): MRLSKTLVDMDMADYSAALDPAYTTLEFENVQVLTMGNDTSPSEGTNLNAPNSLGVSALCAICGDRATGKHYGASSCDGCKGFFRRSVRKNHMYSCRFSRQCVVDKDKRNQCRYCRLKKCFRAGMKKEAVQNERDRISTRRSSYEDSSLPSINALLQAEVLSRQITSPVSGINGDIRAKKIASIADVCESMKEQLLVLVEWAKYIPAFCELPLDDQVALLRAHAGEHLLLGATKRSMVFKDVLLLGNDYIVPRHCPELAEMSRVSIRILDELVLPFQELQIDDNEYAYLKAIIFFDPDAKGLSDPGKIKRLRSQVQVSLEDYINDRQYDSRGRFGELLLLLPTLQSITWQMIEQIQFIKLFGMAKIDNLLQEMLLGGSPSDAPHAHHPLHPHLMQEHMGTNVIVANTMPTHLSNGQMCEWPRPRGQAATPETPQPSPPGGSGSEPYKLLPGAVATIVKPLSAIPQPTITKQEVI
Procedure, shortened: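 Transient MRTU transfection of HepG2, 24 h dosing. Readout: reporter mRNA via RT-PCR + capillary electrophoresis, fluorescence; activity fit upward relative to DMSO control.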

[2] = ATG_M_32_TRANS: Attagene TRANS-FACTORIAL HepG2 Assay for M32 Transcription Factor (Internal Marker) (AID 2282984; active means hit-call score of the fitted dose curve at least 0.9, where 1 is the maximum;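 further: transcript level of a background control reporter unit measured by RT-PCR and capillary electrophoresis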); settings: HepG2 Attagene TRANS M32 internal marker reporter
Procedure, shortened: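 Read-out: fluorescent reporter cDNA fragments resolved by capillary electrophoresis after RT-PCR of total RNA. Transfected HepG2 cells were exposed to chemical for 24 h. Activity scored in the positive direction relative to DMSO.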

[3] = biological target: Transcriptional activator Myb (Homo sapiens) (UniProt P10242); experiment: ATG_Myb_CIS: Attagene CIS-FACTORIAL HepG2 Assay for human Myeloblastosis (Myb) Proto-Oncogene Transcription Factor (AID 2282986); settings: HepG2 Attagene CIS-FACTORIAL Myb reporter transcription; actives raise or lower the signal
Sequence of Transcriptional activator Myb (Homo sapiens) (P10242 whole entry, looked up): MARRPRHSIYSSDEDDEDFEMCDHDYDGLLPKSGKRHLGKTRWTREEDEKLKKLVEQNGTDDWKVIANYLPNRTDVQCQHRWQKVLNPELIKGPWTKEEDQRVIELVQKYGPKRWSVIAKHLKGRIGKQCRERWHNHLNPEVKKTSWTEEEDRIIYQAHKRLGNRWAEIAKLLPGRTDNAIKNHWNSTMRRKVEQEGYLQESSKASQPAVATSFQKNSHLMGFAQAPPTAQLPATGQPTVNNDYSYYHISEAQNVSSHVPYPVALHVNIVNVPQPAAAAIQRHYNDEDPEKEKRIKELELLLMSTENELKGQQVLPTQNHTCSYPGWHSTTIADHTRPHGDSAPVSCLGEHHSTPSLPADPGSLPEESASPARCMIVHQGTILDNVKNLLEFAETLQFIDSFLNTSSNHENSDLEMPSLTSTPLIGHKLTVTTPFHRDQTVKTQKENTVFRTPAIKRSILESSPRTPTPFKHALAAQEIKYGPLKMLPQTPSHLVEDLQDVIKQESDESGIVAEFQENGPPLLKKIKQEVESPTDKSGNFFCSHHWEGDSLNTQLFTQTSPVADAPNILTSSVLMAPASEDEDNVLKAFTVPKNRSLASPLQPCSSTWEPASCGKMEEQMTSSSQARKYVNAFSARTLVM
Procedure, shortened: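 Transiently transfected HepG2 cells carrying a multiplexed cis-promoter reporter set report endogenous Myb activity after 24 h compound exposure. Reporter mRNA is read by RT-PCR with capillary electrophoresis of fluorescent products, fitted bidirectionally against DMSO.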

[4] = biological target: Nuclear respiratory factor 1 (Homo sapiens) (UniProt Q16656); experiment: ATG_NRF1_CIS: Attagene CIS-FACTORIAL HepG2 Assay for human Nuclear Respiratory Factor 1 (NRF1) Orphan Gene (AID 2282987); settings: HepG2 NRF1 cis-element reporter, Attagene multiplex; actives raise or lower the signal
Sequence of Nuclear respiratory factor 1 (Homo sapiens) (Q16656 whole entry, looked up): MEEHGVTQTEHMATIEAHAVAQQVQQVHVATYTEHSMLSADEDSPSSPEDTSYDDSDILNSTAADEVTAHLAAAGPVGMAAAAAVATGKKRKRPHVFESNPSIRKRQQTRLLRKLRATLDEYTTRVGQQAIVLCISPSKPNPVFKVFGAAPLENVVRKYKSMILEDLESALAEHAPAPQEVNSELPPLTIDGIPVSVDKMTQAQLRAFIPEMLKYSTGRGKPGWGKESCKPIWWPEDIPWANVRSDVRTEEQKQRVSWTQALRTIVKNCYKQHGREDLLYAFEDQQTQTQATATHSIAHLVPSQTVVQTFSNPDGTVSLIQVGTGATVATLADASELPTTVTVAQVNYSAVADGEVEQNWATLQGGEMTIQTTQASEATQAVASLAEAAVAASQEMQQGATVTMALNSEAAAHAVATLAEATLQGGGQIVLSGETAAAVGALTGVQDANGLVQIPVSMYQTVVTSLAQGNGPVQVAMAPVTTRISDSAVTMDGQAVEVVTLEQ
Procedure, shortened: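 HepG2 cells transiently transfected with multiple cis-regulated reporter units, exposed 24 h. Reporter mRNAs measured by RT-PCR, fluorescent labelling, HpaI digestion and capillary electrophoresis; bidirectional fitting against DMSO.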

[5] = ATG_NFI_CIS: Attagene CIS-FACTORIAL HepG2 Assay for human Nuclear Factor I (NFI) (AID 2282989); settings: HepG2 cis-regulatory reporter, NFI response element transcription; actives raise or lower the signal
Procedure, shortened: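 HepG2 cells transiently transfected with cis-element-driven multiplexed reporter transcription units, dosed for 24 h. Reporter mRNA quantified by RT-PCR, fluorescent labelling, HpaI digestion and capillary electrophoresis; bidirectional fit versus DMSO baseline.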

[6] = biological target: Myc proto-oncogene protein (Homo sapiens) (UniProt P01106); experiment: ATG_Myc_CIS: Attagene CIS-FACTORIAL HepG2 Assay for human Myelocytomatosis (Myc) Proto-Oncogene Transcription Factor (AID 2282990); settings: HepG2, Attagene cis-reporter transcription factor activity; actives raise or lower the signal
Sequence of Myc proto-oncogene protein (Homo sapiens) (P01106 whole entry, looked up, the tested form may be a part): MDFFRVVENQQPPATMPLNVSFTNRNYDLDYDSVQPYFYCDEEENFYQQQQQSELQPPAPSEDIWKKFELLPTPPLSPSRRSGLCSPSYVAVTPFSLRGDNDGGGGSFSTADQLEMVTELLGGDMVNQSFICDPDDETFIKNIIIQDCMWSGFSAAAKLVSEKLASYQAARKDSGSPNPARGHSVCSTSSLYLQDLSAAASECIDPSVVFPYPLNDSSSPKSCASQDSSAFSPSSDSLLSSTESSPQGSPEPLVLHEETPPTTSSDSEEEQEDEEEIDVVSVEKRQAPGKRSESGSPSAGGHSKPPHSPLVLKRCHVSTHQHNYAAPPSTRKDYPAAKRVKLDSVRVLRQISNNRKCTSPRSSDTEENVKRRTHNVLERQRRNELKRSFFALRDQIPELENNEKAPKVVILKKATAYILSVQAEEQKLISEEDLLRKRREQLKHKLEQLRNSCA
Procedure, shortened: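 Fluorescence intensity of reporter-specific cDNA fragments, separated by capillary electrophoresis, gives the signal. Transfected HepG2 cells carrying cis-promoter reporter constructs are incubated with compound for 24 h; DMSO serves as baseline.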

[7] = ATG_NF_kB_CIS: Attagene CIS-FACTORIAL HepG2 Assay for human Nuclear Factor Kappa B (NF-kB) (AID 2282991); settings: HepG2 Attagene cis-factorial NF-kB reporter mRNA; actives raise or lower the signal
Procedure, shortened: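 HepG2 cells transfected with cis-promoter-driven reporter units, so endogenous transcription factor activity is measured. Reporter mRNA quantified 24 h after dosing by RT-PCR and capillary electrophoresis, with bidirectional fitting against DMSO.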

[8] = ATG_NRF2_ARE_CIS: Attagene CIS-FACTORIAL HepG2 Assay for human Nuclear Factor Erythroid 2 Related Factor 2 (NFR2) response to Antioxidant Response Elements (ARE) (AID 2282992); settings: HepG2 Attagene ARE/NRF2 reporter, transcription factor activity; actives raise or lower the signal;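 on AC50: reporter mRNA level measured by RT-PCR and capillary electrophoresis fluorescence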
Procedure, shortened: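 Using transiently transfected HepG2 cells exposed for 24 h, reporter mRNA levels were determined by RT-PCR with fluorescent primer extension and capillary electrophoresis, analysed for gain or loss of signal against DMSO.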

[9] = ATG_Oct_MLP_CIS: Attagene CIS-FACTORIAL HepG2 Assay for human Octamer-Binding Transcription Factor (Oct) (AID 2282993); settings: HepG2 Attagene cis-factorial Oct reporter, mRNA; actives raise or lower the signal
Procedure, shortened: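 HepG2 cells transiently transfected with cis-promoter-driven multiplexed reporter transcription units, dosed for 24 h. Reporter mRNA quantified by RT-PCR, fluorescent labelling, HpaI digestion and capillary electrophoresis; bidirectional fits versus DMSO baseline.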

[10] = ATG_M_06_TRANS: Attagene TRANS-FACTORIAL HepG2 Assay for M06 Transcription Factor (Internal Marker) (AID 2282983; active means hit-call score of the fitted dose curve at least 0.9, where 1 is the maximum;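 further: reporter transcript level by RT-PCR then capillary electrophoresis fluorescence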); settings: HepG2 Attagene TRANS M06 internal marker reporter
Procedure, shortened: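 Background control endpoint: reporter mRNA from transiently transfected HepG2 after 24 h dosing, detected by RT-PCR with capillary electrophoresis fluorescence. Analysed for gain versus DMSO.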

[11] = biological target: Cellular tumor antigen p53 (Homo sapiens) (UniProt P04637); experiment: ATG_p53_CIS: Attagene CIS-FACTORIAL HepG2 Assay for human p53 Transcription Factor (AID 2282994); settings: HepG2 p53 cis-element reporter, Attagene mRNA; actives raise or lower the signal
Sequence of Cellular tumor antigen p53 (Homo sapiens) (P04637 whole entry, looked up, the tested form may be a part): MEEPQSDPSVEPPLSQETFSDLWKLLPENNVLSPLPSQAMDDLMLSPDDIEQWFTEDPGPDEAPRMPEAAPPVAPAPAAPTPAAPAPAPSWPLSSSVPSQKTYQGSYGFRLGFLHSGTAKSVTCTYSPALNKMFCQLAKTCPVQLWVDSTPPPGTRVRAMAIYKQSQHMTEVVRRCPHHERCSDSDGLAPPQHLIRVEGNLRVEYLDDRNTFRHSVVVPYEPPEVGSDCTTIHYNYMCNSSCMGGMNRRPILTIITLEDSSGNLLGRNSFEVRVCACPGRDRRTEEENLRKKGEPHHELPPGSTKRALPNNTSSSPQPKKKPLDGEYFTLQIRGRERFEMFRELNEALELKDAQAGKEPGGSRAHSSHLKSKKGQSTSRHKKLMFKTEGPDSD
Procedure, shortened: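 In HepG2 cells, reporter transcription units under cis-regulatory promoters were transiently introduced. Following 24 h treatment, RNA was processed to labelled, digested cDNA fragments read by capillary electrophoresis; fitting was bidirectional versus DMSO.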

[12] = biological target: Nuclear receptor subfamily 4 group A member 2 (Homo sapiens) (UniProt P43354); experiment: ATG_NURR1_TRANS: Attagene TRANS-FACTORIAL HepG2 Assay for human Nuclear Receptor Related Protein 1 (NURR1) (AID 2282985; active means hit-call score of the fitted dose curve at least 0.9, where 1 is the maximum); settings: HepG2 Attagene TRANS reporter, mRNA readout
Sequence of Nuclear receptor subfamily 4 group A member 2 (Homo sapiens) (P43354 whole entry, looked up, the tested form may be a part): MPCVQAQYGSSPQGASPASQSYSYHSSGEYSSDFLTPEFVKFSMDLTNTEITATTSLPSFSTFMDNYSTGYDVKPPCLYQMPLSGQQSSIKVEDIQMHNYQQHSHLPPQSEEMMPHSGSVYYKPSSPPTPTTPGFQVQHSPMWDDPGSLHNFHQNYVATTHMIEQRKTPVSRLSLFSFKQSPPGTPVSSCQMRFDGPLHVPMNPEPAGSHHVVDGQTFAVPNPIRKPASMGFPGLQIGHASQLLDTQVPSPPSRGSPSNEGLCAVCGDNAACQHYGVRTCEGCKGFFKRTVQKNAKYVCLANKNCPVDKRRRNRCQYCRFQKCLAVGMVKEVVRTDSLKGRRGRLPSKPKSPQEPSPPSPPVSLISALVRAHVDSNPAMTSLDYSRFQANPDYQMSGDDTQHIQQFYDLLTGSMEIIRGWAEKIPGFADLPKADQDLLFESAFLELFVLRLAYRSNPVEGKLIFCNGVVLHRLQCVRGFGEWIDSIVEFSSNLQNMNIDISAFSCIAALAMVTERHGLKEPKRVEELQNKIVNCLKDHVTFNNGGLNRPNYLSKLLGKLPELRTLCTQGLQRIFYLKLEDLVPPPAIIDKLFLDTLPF
Procedure, shortened: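 Read-out: reporter mRNA induction by RT-PCR plus capillary electrophoresis with fluorescence detection, after 24 h dosing of transfected HepG2 cells. Exogenous NR-Gal4 chimera activity drives GAL4-UAS reporter; activity fitted upward versus DMSO.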

[13] = biological target: Oxysterols receptor LXR-beta (Homo sapiens) (UniProt P55055); experiment: ATG_LXRb_TRANS: Attagene TRANS-FACTORIAL HepG2 Assay for human Liver X Receptor beta (LXRb) (AID 2282981; active means hit-call score of the fitted dose curve at least 0.9, where 1 is the maximum); settings: HepG2 Attagene TRANS GAL4-LXRb reporter, mRNA
Sequence of Oxysterols receptor LXR-beta (Homo sapiens) (P55055 whole entry, looked up, the tested form may be a part): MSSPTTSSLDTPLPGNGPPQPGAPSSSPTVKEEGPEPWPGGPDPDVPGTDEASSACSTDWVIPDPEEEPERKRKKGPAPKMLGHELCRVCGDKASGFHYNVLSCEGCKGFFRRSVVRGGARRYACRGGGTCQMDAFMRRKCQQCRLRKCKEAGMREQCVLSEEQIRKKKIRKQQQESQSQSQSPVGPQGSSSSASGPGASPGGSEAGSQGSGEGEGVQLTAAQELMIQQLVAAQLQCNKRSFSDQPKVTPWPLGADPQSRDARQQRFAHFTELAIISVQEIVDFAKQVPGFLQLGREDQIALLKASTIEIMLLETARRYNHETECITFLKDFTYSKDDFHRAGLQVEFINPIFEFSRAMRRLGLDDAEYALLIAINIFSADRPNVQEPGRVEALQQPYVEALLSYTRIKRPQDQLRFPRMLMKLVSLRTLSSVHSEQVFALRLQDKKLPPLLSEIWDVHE
Procedure, shortened: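 Readout: fluorescent reporter mRNA fragments resolved by capillary electrophoresis after RT-PCR. System: transiently transfected human HepG2, exogenous LXRb-Gal4 chimera driving GAL4-UAS reporter, 24 h dosing. Activity fitted upward against DMSO baseline.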

[14] = BSK_3C_TissueFactor: BioMAP Diversity Plus: 3C Assay for Tissue Factor Biomarker Activity (AID 2282997); settings: BioMAP 3C HUVEC, tissue factor biomarker readout; actives raise or lower the signal
Procedure, shortened: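 After a 24 h chemical exposure of primary human umbilical vein endothelial cells, Tissue Factor levels were quantified by ELISA.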

[15] = BSK_3C_uPAR: BioMAP Diversity Plus: 3C Assay for Urokinase-type plasminogen activator receptor (uPAR) Biomarker Activity (AID 2282998); settings: BioMAP 3C HUVEC, uPAR biomarker ELISA; actives raise or lower the signal
Procedure, shortened: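 Human umbilical vein endothelial primary cells were exposed to test chemical for 24 h. Cell-surface uPAR was then quantified by ELISA, and responses were fitted bidirectionally against DMSO as negative control and baseline.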

[16] = BSK_3C_VCAM1: BioMAP Diversity Plus: 3C Assay for Vascular cell adhesion molecule 1 (VCAM1) Biomarker Activity (AID 2282999); settings: BioMAP 3C HUVEC, VCAM1 ELISA, cytokine-stimulated; actives raise or lower the signal
Procedure, shortened: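 HUVEC primary cells, 24 h compound exposure; VCAM-1 by ELISA; gain/loss of signal fitted bidirectionally vs DMSO baseline.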

[17] = BSK_4H_Eotaxin3: BioMAP Diversity Plus: 4H Assay for Eotaxin 3 Biomarker Activity (AID 2283000); settings: primary human endothelial cells (HUVEC); actives raise or lower the signal
Procedure, shortened: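 Chemicals were added to human umbilical vein endothelium cultures, and Eotaxin-3 was quantified by ELISA at 24 h. Values were derived by bidirectional fitting with DMSO serving as negative control and activity baseline.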

Measured: AC50

O=C(c1ccccc1)C1CCC1
inactive: [1] | [2] | [3] | [4] | [5] | [6] | [7] | [8] | [9]

O=c1cc[nH]c(=S)[nH]1
inactive: [1] | [10] | [2] | [4] | [5] | [7] | [8] | [9] | [11]

CCCCCCCCCCOC(C)=O
inactive: [1] | [10] | [12] | [3] | [4] | [5] | [6] | [7] | [8] | [9]

CC(CC=O)c1ccccc1 (stereo not drawn)
active: [8] 121 µM
inactive: [10] | [12] | [3] | [4] | [5] | [6] | [9] | [11]

CC(C)=CC1CC(C)CCO1 (stereo not drawn)
inactive: [1] | [10] | [3] | [4] | [5] | [6] | [7] | [8] | [11]

OC1OCCOC1O (stereo not drawn)
inactive: [10] | [2] | [4] | [5] | [6] | [7] | [8] | [9] | [11]

C[C@]12C=CC(=O)C=C1CC[C@@H]1[C@@H]2[C@@H](O)C[C@@]2(C)[C@H]1CC[C@]2(O)C(=O)CO
inactive: [13] | [12] | [3] | [4] | [5] | [6] | [7] | [8] | [9]

FC(F)=C(F)OC(F)(F)C(F)(F)C(F)(F)F
inactive: [13] | [12] | [3] | [4] | [5] | [6] | [7] | [9] | [11]

O=S(=O)(Oc1ccc(Cl)cc1Cl)c1ccccc1
active: [12] 35.4 µM | [8] 11.5 µM
inactive: [10] | [3] | [4] | [5] | [6] | [7] | [9]

CC(=O)Oc1ccc(C)cc1
active: [8] 19.6 µM
inactive: [2] | [12] | [4] | [5] | [7] | [11]

Clc1nc2ccccc2s1
inactive: [1] | [10] | [2] | [12] | [4] | [5] | [6] | [7] | [9] | [11]

COc1ccc(NC(C)=O)cc1N
inactive: [13] | [12] | [3] | [5] | [6] | [7] | [8] | [9]

CCOC(=O)c1ccccc1C(=C1C=C(Br)C(=O)C(Br)=C1)c1cc(Br)c(O)c(Br)c1
inactive: [1] | [10] | [2] | [3] | [4] | [6] | [8]
active: [7] 43 µM | [9] 53.1 µM | [11] 48.3 µM | [14] 18.6 µM and 9.69 µM | [15] 20 µM and 17.9 µM | [16] 22.9 µM and 21.4 µM | [17] 22.7 µM and 23 µM

CCCC(C)CCC(C)=O (stereo not drawn)
inactive: [10] | [12] | [3] | [4] | [5] | [6] | [7] | [9]

CCCCC/C=C\C/C=C\CCCCCCCC(=O)OC
active: [3] 162 µM | [4] 171 µM | [7] 37 µM | [8] 32.5 µM | [14] 20 µM | [15] 33.7 µM | [16] 30 µM | [17] 34 µM
inactive: [1] | [10] | [2] | [12] | [5] | [6]

CCCC(=O)OCc1ccccc1
inactive: [1] | [2] | [3] | [5] | [6] | [7] | [8] | [9]

C=CC(C)(C)C
inactive: [2] | [3] | [4] | [5] | [6] | [8] | [9]

c1c[nH]cn1
inactive: [1] | [3] | [4] | [5] | [6] | [7] | [8] | [9] | [11]

C=CC(=O)OCCC(=O)O
inactive: [1] | [10] | [2] | [3] | [4] | [5] | [6] | [7] | [9] | [11]
active: [8] 43.2 µM

O=C(O)c1cc(Cl)cc([N+](=O)[O-])c1Cl
inactive: [10] | [2] | [3] | [4] | [5] | [6] | [7] | [8] | [9] | [11]
